# Measurements published in PubChem BioAssay (NCATS).
# Values joined by “and” are separate entries in the source; they are usually repeats but may differ in a detail not shown here. Equal values may be shown once. Records with an inconclusive call do not appear. Entries that show only a call come without a potency. Active and inactive are the calls of the source. Unless noted, calls come from the whole dose curve; as a rule, active = well fitted curve in the direction sought with a large enough effect; inconclusive = small, poorly fitted or top-dose-only effect, or another doubt; inactive = no such curve, though single readings can be large; an effect the other way counts as inactive or inconclusive.
# Key:
# [1] = qHTS of Trypanosoma Brucei Inhibitors: LOPAC Validation (AID 624147); conditions: purified enzyme assay, luminescence, 45 min; series mostly up to 57.5 µM
# Method in brief: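 Glycolytic pyruvate kinase of T. brucei was incubated with substrate, test compound and 130 uM ADP for 45 minutes at room temperature. Luminescent Kinase-Glo Plus signal was measured after 10 minutes.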
# [2] = HTS Assay for Allosteric Antagonists of the Human D2 Dopamine Receptor: Hit Validation in HTRF (AID 624455); conditions: Cells stably expressing D1 dopamine receptor, inhibition mode; series mostly up to 46.1 µM;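 note: stable D1 dopamine receptor cell line scored for blocking the D1 response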
# Method in brief: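 Hit validation in cells stably expressing the D1 dopamine receptor, run in HTRF format. Compounds were tested for their ability to inhibit the D1-mediated response.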
# [3] = qHTS assay for small molecule activators of the p53 signaling pathway (AID 651743; active = well fitted activation curve with a large enough effect in the signal ratio, not every such curve was filed as active; the % refers to the signal ratio); conditions: HCT-116 p53RE-bla, beta-lactamase FRET ratio, 16 h; activation: stronger effect = higher value
# Method in brief: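 Cell-based beta-lactamase reporter (p53 response elements, HCT-116 background). After a 5-hour preincubation, cells received compound for 16 hours at 37 C; substrate development ran 2 hours at room temperature.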
# [4] = biological target: Glucagon-like peptide 1 receptor (Homo sapiens) (UniProt P43220); assay: qHTS of GLP-1 Receptor Agonists: LOPAC Validation (AID 624148); conditions: GLP-1R agonist cell assay; series mostly up to 46.1 µM;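 note: higher luminescence signal means agonism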
# Sequence of Glucagon-like peptide 1 receptor (Homo sapiens) (P43220 whole entry, looked up): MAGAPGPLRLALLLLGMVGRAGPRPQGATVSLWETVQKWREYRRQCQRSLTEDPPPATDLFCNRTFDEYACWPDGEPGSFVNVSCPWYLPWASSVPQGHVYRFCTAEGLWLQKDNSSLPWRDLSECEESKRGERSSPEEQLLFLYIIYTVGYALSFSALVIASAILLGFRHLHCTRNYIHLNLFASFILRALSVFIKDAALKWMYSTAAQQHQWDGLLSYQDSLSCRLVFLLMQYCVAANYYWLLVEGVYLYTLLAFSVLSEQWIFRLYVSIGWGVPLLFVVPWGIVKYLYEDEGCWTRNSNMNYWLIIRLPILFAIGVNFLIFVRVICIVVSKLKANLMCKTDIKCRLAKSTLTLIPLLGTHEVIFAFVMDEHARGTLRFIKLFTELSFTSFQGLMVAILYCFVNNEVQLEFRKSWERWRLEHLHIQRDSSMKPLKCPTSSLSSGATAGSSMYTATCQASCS
# Method in brief: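 HEK293 cells stably co-expressing a cAMP-responsive luciferase reporter and a hypersensitive GLP-1R were plated 12 h at 37 °C and exposed to compounds for 4-6 hr at 37 °C, 5% CO2. Luminescence was read 12 min after adding detection reagent.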
# [5] = qHTS of Nrf2 Activators: LOPAC Validation (AID 624149); conditions: Nrf2/ARE reporter cell assay; series mostly up to 46.1 µM
# Method in brief: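 AREc32_Fluc cells, 1000/well in OPTI-MEM with 5% FBS, grown overnight, then exposed to compounds for 24 hr at 37 deg C, 5% CO2. ARE-driven firefly luciferase read by Steady-Glo luminescence after 30 min at RT.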
# [6] = qHTS assay for small molecule activators of the nuclear factor-kappa B (NF-kB) signaling pathway (AID 651749; active = well fitted activation curve with a large enough effect in the signal ratio; the % refers to the signal ratio); conditions: NF-kB-bla ME-180 cells, beta-lactamase FRET ratio, 16 h; stronger effect = higher value
# Method in brief: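 Screening used 2,000 ME-180 reporter cells per well exposed to pinned compound (23 nL) or DMSO; after 16 hr at 37C, beta-lactamase expression under NF-kB control was assessed through FRET.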
# [7] = qHTS assay for small molecule agonists of the antioxidant response element (ARE) signaling pathway (AID 651741; active = well fitted activation curve with a large enough effect in the signal ratio; the % refers to the signal ratio; note: potency is the fitted concentration of half-maximal effect); conditions: HepG2 ARE-bla reporter, beta-lactamase FRET ratio, 16 h; series mostly up to 96 µM
# Method in brief: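 Compounds in DMSO are pinned onto HepG2 ARE-bla cells (2,000/well) that were preincubated 5 h; plates stay 16 h at 37 C, then beta-lactamase activity is detected with LiveBLAzer B/G substrate by fluorescence.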
# [8] = Cytotoxicity counterscreen for NFkB agonists and antagonists (AID 624476); conditions: NFkB reporter cell line viability counterscreen; series mostly up to 46.1 µM;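 note: potency is the fitted concentration of half-maximal effect; cells exposed to compound for 48 hours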
# [9] = qHTS Assay for Identification of Small Molecule Agonists for NFkB Signaling Pathway. (AID 624478); conditions: NFkB pathway reporter cell assay, agonist mode, cells co-stimulated with 10 pM TNF alpha; series mostly up to 46.1 µM
# Method in brief: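 NFkB-bla ME-180 cells carry a beta-lactamase reporter. They received compound plus TNF alpha at 10 pM final (its EC50) for 5 h at 37 C. Reporter activity was read as 460/530 nm emission ratio after 2 h LiveBLAzer substrate loading.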
# [10] = Cell Proliferation Assay against the TMD8 Cell Line (AID 651645); conditions: TMD8 DLBCL cell line proliferation/viability; at 46.1 µM (top of the series);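 note: cells exposed to compound for 48 h before reading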
# Method in brief: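 TMD8 cells, 500/well in RPMI with 5% FBS, dosed immediately and grown 48 h at 37 C, 5% CO2. CellTiter-Glo luminescence normalised to DMSO 100% and 9.2 uM bortezomib (final) 0%.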
# [11] = Cell Proliferation Assay against the HBL1 Cell Line (AID 651646); conditions: HBL1 DLBCL cells; at 46.1 µM (top of the series);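 note: cells exposed to compound for 48 h before reading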
# Method in brief: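 500 log-phase HBL1 cells per well in phenol red-free RPMI with 5% FBS were treated with compounds for 48 h at 37 °C, 5% CO2. Viability was read by CellTiter-Glo luminescence, normalized to DMSO (100%) and 9.2 uM bortezomib final (0%).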
# [12] = Cell Proliferation Assay against the TMD8 Cell Line (Caspase readout at 8 hrs) (AID 651713); conditions: TMD8 lymphoma cells, caspase activation luminescence; series mostly up to 46.1 µM
# Method in brief: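 TMD8 cells in RPMI plus 5% FBS were treated with compound for 8 h at 37C. Caspase 3/7 activation was read by Caspase-Glo luminescence. Percent activity was scaled from DMSO (0%) to 9.2 uM bortezomib final (100%).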
# [13] = qHTS assay for small molecule disruptors of the mitochondrial membrane potential - 1 hr assay (AID 651754; calls by dose curve; note: potency is the fitted concentration of half-maximal effect; nearly all actives have a fitted effect of over 35% in size); conditions: series mostly up to 92.2 µM
# Method in brief: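 HepG2 cells, attached overnight, were exposed to compound for 1 hr at 37C, then stained 30 min with a potentiometric dye. Ratio of red aggregate (590nm) to green monomer (535nm) fluorescence reports membrane potential; collapse shifts signal toward green.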
# [14] = qHTS assay for small molecule disruptors of the mitochondrial membrane potential - 5 hr assay (AID 651755; calls by dose curve; note: potency is the fitted concentration of half-maximal effect; nearly all actives have a fitted effect of over 40% in size); conditions: JC-1-type ratio dye; series mostly up to 92.2 µM
# Method in brief: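 HepG2 cells, attached overnight at 37C, were exposed to compound or DMSO for 5 hr at 37C, 5% CO2. Mito-MPS dye was then added for 30 min, and fluorescence read at 490/535 nm (monomers) and 540/590 nm (aggregates).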
compound,measurement,setting,value
Oc1ccccc1O,Potency,[1],inactive
same,Potency,[2],inactive
same,activation,[3],25.3% (inactive)
O=C(O)CCCC[C@@H]1CCSS1,outcome,[4],inactive
same,outcome,[5],inactive
same,Potency,[2],inactive
N.N.O=C(O)C1(C(=O)O)CCC1.[Pt],outcome,[4],inactive
same,outcome,[5],inactive
O=C(O)/C=C\C(=O)O,activation,[3],-1.58% (inactive)
same,activation,[6],-0.21% (inactive)
CCCCCCCCCCCCCCCCCCNC(=O)OCC(COP(=O)([O-])OCC[n+]1ccsc1)OC (configuration not stated),outcome,[4],inactive
same,Potency,[2],inactive
Nc1ccc([N+](=O)[O-])cc1O,activation,[3],-1.9% (inactive) and 0.18% (inactive)
same,activation,[6],0.687% (inactive) and -0.798% (inactive)
CC(C)ON([C@@H](C(=O)NO)C(C)C)S(=O)(=O)c1ccc(-c2ccccc2)cc1,outcome,[4],inactive
same,Potency,[2],inactive
Cc1nc2sccn2c(=O)c1CCN1CCC(=C(c2ccccc2)c2ccc(F)cc2)CC1,outcome,[4],inactive
same,Potency,[2],inactive
O=C1NC(O)=NC1(c1ccccc1)c1ccccc1,Potency,[2],inactive
S=c1[nH]c2ccccc2s1,Potency,[7],37.6 µM (active) and 27.3 µM (active)
same,activation,[3],-3.47% (inactive) and -2.03% (inactive)
C=CCc1cccc(/C=N/NC(=O)CN2CCN(Cc3ccccc3)CC2)c1O,Potency,[8],16.6 µM (active)
same,outcome,[9],inactive
same,viability (% of control),[10],11.3%
same,"viability, percent of control",[11],26%
same,outcome,[12],inactive
O=C(Nc1ccccc1)c1cc([N+](=O)[O-])ccc1Cl,Potency,[1],inactive
same,outcome,[5],inactive
same,Potency,[2],inactive
same,Potency,[7],1.22 µM (active)
same,activation,[3],4.29% (inactive)
CC(C)NC[C@H](O)COc1cccc2[nH]ccc12,outcome,[4],inactive
same,Potency,[2],inactive
OCC1O[C@H]([S-])[C@H](O)[C@@H](O)[C@@H]1O.[Au+] (some centres not stated),outcome,[4],inactive
same,Potency,[2],inactive
CCCCCCCCCCCCCCCC(=O)OC(CC(=O)O)C[N+](C)(C)C (configuration not stated),outcome,[5],inactive
same,Potency,[2],inactive
CC(=O)SCC[N+](C)(C)C,outcome,[4],inactive
same,outcome,[5],inactive
same,Potency,[2],inactive
CN(C)c1ccc(N=NS(=O)(=O)O)cc1,Potency,[7],37.6 µM (active) and 24.3 µM (active)
same,activation,[3],-1.59% (inactive) and 15.3% (inactive)
same,Potency,[13],15 µM (active)
same,Potency,[14],8.41 µM (active)
C=C[C@@H]1CN2CC[C@@H]1C[C@H]2[C@H](O)c1ccnc2ccc(OC)cc12,outcome,[5],inactive
same,Potency,[2],inactive
CC(C)(C)c1ccc(S(=O)(=O)/C=C/C#N)cc1,outcome,[4],inactive
